Results: PubChem BioAssay (Tox21)
Where “and” joins values, the source holds several entries; their conditions need not be identical. Equal values may be shown once. Inconclusive results are not listed. Calls of active or inactive are those of the source. Calls come from the whole dose curve; as a rule, active = well fitted curve in the direction sought with a large enough effect in the repeat runs; inconclusive = weak or mixed curves; inactive = no such curve, though single readings can be large; an effect the other way counts as inactive or inconclusive.

Assays:
[1] = Caspase-3/7 induction in CHO-K1 cells by small molecules, qHTS cell viability counter screen (AID 1346979); note: nearly all actives have a fitted effect of over 35% in size; note: potency is the fitted concentration of half-maximal effect
Outline: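 Viability readout by fluorescence (CellTiter-Fluor) on wild-type CHO-K1 cells exposed for 16hr at 37C and 5% CO2 to compounds delivered in DMSO; reagent incubated 1hr before reading.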

[2] = Caspase-3/7 induction in CHO-K1 cells by small molecules, qHTS assay (AID 1346980); note: nearly all actives have a fitted effect of over 15% in size; note: potency is the fitted concentration of half-maximal effect
Outline: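 Wild-type CHO-K1 cells exposed to compounds for 17hr at 37 C, 5% CO2. Caspase-3/7 activity then measured by Caspase-Glo 3/7 luminescence after 30min at room temperature.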

[3] = Caspase-3/7 induction in HepG2 cells by small molecules, qHTS cell viability counter screen (AID 1346981); note: nearly all actives have a fitted effect of over 30% in size; note: potency is the fitted concentration of half-maximal effect; for activity change, negative = cytotoxicity: series mostly up to about 92 µM
Outline: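 HepG2, WT, 2,000 cells/well; 5 hr pre-incubation 37 C/5% CO2; compound pin-transferred from DMSO; 16 hr exposure; CellTiter-Fluor, 1 hr; fluorescence read.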

[4] = target: Nuclear receptor subfamily 1 group I member 2 (Homo sapiens) (UniProt O75469); assay: Human pregnane X receptor (PXR) small molecule agonists, qHTS assay (AID 1346982); note: nearly all actives have a fitted effect of over 35% in size; note: potency is the fitted concentration of half-maximal effect
Chain of Nuclear receptor subfamily 1 group I member 2 (Homo sapiens) (O75469 whole entry, looked up): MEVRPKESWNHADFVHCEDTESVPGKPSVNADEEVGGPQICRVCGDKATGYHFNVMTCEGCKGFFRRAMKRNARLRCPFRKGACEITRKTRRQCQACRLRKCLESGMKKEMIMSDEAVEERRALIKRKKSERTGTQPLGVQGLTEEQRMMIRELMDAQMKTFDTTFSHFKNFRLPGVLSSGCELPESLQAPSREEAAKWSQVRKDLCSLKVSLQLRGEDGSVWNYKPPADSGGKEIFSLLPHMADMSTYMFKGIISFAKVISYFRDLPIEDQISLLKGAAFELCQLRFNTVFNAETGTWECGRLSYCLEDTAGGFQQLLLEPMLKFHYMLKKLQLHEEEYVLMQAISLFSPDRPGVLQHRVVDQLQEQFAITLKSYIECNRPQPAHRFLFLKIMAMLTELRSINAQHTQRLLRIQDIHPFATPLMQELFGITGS
Outline: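 Luciferase signal from ONE-Glo (30 min, room temperature) measured activation of hPXR-driven CYP3A4 reporter expression in PXR-Luc HepG2 cells treated with compounds for 24 hr at 37 C.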

[5] = target: Nuclear receptor subfamily 1 group I member 2 (Rattus norvegicus) (UniProt Q9R1A7); assay: Rat pregnane X receptor (rPXR) activation by small molecules, qHTS assay (AID 1346983); settings: rPXR luciferase reporter cells, One-Glo luminescence, 24 h; max activation: hits give high values; note: nearly all actives have a fitted effect of over 20% in size
Chain of Nuclear receptor subfamily 1 group I member 2 (Rattus norvegicus) (Q9R1A7 whole entry, looked up): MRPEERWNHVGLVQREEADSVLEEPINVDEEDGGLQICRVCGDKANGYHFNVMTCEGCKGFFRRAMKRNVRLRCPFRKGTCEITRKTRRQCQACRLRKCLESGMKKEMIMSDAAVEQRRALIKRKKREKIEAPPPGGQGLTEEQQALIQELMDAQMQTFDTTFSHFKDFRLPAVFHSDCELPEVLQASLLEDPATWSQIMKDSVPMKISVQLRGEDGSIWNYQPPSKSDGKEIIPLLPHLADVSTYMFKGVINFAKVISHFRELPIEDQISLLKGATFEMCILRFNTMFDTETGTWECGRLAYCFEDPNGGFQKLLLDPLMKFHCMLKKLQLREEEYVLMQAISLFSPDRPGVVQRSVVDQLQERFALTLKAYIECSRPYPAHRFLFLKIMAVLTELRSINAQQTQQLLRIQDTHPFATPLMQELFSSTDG
Outline: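 Cell-based rPXR activation assay: rPXR cells, 2,000 per well, rested 5hr at 37 C, then exposed to compounds in DMSO for 24 hr at 37 C. Luciferase activity read by One-Glo luminescence after 30 min at room temperature.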

[6] = target: Nuclear receptor subfamily 1 group I member 2 (Homo sapiens) (UniProt O75469); assay: CYP3A4 induction through human pregnane X receptor (PXR) by small molecules, qHTS assay (AID 1346984); note: nearly all actives have a fitted effect of over 40% in size; note: potency is the fitted concentration of half-maximal effect
Outline: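 Luminescence readout: luciferase signal after One-Glo (30 min, room temperature), following 3 h at 37C with 3uM final Luciferin-IPA P450 substrate. Cells were DPX-2 (HepG2, PXR/CYP3A4-luc co-transfected) dosed for 24 h.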

[7] = target: Nuclear receptor subfamily 1 group I member 2 (Homo sapiens) (UniProt O75469); assay: Human pregnane X receptor (PXR) activation by small molecules, qHTS assay (AID 1346985); note: nearly all actives have a fitted effect of over 40% in size; note: potency is the fitted concentration of half-maximal effect
Outline: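 DPX-2 cells (HepG2 co-transfected with a PXR response element and a CYP3A4-promoter luciferase construct) were seeded at 2,000 per well, rested 5 hr at 37C, then exposed to DMSO-dissolved compounds for 24 hr. Activation was read as luciferase luminescence.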

[8] = target: Cytochrome P450 2D6 (Homo sapiens) (UniProt P10635); assay: Cytochrome P450 Family 2 Subfamily D Member 6 (CYP2D6) small molecule antagonists: luciferase reporter qHTS assay (AID 1671196); note: nearly all actives have a fitted effect of over 50% in size; note: potency is the fitted concentration of half-maximal effect; for activity change, negative = inhibition: series mostly up to about 120 µM
Chain of Cytochrome P450 2D6 (Homo sapiens) (P10635 whole entry, looked up): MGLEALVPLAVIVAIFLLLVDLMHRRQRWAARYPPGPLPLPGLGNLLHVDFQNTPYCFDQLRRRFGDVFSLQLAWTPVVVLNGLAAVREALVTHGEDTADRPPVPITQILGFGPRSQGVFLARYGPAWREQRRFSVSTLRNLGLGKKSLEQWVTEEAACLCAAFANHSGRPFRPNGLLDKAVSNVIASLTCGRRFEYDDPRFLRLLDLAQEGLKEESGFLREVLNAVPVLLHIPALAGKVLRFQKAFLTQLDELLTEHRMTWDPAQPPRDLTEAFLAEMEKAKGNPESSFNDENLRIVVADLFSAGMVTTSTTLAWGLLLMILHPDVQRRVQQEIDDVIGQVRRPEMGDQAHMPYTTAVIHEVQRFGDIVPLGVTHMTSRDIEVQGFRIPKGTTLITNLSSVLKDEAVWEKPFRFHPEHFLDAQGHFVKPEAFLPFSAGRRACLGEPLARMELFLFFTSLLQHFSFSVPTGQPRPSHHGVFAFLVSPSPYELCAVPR
Outline: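 Read-out is luminescence from luciferin formed by CYP2D6 turnover of a proluciferin substrate, recorded as relative luminescence units. Reactions ran 1 h at room temperature after NADPH regeneration solution was added.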

[9] = target: Cytochrome P450 2C19 (Homo sapiens) (UniProt P33261); assay: Cytochrome P450 Family 2 Subfamily C Member 19 (CYP2C19) small molecule antagonists: luciferase reporter qHTS assay (AID 1671197); note: nearly all actives have a fitted effect of over 65% in size; note: potency is the fitted concentration of half-maximal effect; for activity change, negative = inhibition: series mostly up to about 120 µM
Chain of Cytochrome P450 2C19 (Homo sapiens) (P33261 whole entry, looked up): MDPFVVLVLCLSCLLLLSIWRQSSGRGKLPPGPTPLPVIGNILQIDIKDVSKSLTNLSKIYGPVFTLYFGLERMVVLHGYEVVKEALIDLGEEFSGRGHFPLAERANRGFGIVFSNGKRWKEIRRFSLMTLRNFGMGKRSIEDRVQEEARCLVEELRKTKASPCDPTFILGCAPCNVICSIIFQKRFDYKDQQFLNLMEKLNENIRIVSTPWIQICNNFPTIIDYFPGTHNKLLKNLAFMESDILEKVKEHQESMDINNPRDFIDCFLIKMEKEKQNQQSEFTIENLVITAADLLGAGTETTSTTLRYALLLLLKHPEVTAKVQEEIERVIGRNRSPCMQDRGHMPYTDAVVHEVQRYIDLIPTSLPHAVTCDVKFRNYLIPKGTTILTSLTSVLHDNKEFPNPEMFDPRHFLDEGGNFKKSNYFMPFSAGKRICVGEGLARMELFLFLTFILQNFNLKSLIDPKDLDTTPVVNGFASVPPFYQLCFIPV
Outline: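 Luminescent readout of CYP2C19 activity: luciferin product detected 20 min after adding detection reagent. Before that, compound and enzyme-substrate mix preincubated 10 min at room temperature; NADPH-regenerating system started a 1 h, 37C reaction. Ketoconazole as positive control.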

[10] = target: Cytochrome P450 2C9 (Homo sapiens) (UniProt P11712); assay: Cytochrome P450 Family 2 Subfamily C Member 9 (CYP2C9) small molecule antagonists: luciferase reporter qHTS assay (AID 1671198); note: nearly all actives have a fitted effect of over 50% in size; note: potency is the fitted concentration of half-maximal effect; for activity change, negative = inhibition: series mostly up to about 120 µM
Chain of Cytochrome P450 2C9 (Homo sapiens) (P11712 whole entry, looked up): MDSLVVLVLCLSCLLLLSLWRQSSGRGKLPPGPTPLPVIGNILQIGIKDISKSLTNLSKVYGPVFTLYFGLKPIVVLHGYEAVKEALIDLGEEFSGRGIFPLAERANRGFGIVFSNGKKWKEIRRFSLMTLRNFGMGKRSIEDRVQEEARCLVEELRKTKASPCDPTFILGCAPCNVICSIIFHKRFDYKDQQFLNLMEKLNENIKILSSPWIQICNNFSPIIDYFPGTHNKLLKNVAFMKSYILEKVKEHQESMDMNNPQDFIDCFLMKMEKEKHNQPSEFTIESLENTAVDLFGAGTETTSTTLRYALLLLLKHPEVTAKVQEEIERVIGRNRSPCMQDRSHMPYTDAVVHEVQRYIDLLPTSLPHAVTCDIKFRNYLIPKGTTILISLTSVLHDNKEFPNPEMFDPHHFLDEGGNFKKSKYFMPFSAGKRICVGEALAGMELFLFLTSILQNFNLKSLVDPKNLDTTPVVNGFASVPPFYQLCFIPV
Outline: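 P450-Glo proluciferin substrate with CYP2C9 enzyme; 10 min RT preincubation, then NADPH regeneration 1 h at 37C; luciferin detection reagent 20 min RT, luminescence in relative luminescence units.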

[11] = target: Cytochrome P450 1A2 (Homo sapiens) (UniProt P05177); assay: Cytochrome P450 Family 1 Subfamily A Member 2 (CYP1A2) small molecule antagonists: luciferase reporter qHTS assay (AID 1671199); note: nearly all actives have a fitted effect of over 50% in size; note: potency is the fitted concentration of half-maximal effect; for activity change, negative = inhibition: series mostly up to about 120 µM
Chain of Cytochrome P450 1A2 (Homo sapiens) (P05177 whole entry, looked up): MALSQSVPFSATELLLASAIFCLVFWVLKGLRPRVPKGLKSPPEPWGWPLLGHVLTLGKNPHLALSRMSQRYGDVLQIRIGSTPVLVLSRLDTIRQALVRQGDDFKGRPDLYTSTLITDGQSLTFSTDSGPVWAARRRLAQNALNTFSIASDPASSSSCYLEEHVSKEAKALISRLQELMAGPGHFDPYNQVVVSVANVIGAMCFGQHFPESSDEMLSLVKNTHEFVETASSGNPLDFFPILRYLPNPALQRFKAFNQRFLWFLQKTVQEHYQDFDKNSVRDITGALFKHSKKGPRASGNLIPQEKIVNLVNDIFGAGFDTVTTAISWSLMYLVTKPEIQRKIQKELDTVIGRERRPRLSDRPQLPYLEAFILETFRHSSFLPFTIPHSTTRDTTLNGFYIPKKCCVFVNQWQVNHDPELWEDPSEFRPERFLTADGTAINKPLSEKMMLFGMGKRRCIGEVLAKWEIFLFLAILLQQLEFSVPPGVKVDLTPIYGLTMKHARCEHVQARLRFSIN
Outline: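 P450-Glo CYP1A2, 1536-well qHTS: enzyme/proluciferin substrate + cpd (DMSO), 10 min RT; NADPH regen, 1 h RT; detection reagent, 20 min; luminescence, RLU.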

[12] = target: Voltage-gated inwardly rectifying potassium channel KCNH2 (Homo sapiens) (UniProt Q12809); assay: Human Ether-a-go-go-Related Gene (hERG) channel small molecule antagonists: fluorescence cell-based qHTS assay (AID 1671200); note: nearly all actives have a fitted effect of over 50% in size; note: potency is the fitted concentration of half-maximal effect;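 for activity change, negative = inhibition: hERG-expressing U2OS cells given a thallium stimulus after FluxOR II dye loading; series mostly up to about 77 µM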
Chain of Voltage-gated inwardly rectifying potassium channel KCNH2 (Homo sapiens) (Q12809 whole entry, looked up): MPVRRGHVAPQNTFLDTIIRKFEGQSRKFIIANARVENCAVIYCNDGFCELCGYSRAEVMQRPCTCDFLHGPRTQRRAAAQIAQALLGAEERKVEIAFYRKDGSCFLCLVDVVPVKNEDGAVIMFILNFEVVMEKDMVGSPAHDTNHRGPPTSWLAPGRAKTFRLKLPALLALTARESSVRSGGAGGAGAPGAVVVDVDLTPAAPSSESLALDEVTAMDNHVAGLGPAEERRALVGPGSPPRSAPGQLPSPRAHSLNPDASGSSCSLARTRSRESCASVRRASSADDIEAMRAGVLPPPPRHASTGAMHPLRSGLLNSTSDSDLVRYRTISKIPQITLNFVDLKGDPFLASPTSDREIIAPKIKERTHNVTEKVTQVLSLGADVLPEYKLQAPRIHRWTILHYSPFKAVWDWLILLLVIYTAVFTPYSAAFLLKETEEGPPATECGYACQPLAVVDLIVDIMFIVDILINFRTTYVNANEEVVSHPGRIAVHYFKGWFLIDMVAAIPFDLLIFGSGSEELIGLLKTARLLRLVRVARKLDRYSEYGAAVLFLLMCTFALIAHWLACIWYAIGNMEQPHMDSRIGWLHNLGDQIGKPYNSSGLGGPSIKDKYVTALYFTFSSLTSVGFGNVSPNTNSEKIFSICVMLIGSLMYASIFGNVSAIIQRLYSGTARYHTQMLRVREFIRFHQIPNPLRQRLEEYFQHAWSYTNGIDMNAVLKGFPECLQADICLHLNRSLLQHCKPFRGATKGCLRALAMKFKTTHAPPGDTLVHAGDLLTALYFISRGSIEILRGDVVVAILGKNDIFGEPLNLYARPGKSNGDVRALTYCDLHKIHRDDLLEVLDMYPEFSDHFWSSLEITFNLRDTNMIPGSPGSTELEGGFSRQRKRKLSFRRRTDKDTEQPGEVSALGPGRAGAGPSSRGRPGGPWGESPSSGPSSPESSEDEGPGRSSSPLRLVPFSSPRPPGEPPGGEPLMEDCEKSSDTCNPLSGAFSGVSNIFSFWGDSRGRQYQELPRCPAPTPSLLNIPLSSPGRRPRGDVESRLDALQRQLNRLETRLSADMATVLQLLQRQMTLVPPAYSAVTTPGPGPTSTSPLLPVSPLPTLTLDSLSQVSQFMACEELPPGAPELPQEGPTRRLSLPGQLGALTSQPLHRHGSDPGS
Outline: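 Thallium served as the potassium surrogate; its influx into dye-loaded U2OS cells carrying the channel was measured by fluorescence over 2 min.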

[13] = target: Cytochrome P450 3A4 (Homo sapiens) (UniProt P08684); assay: Cytochrome P450 Family 3 Subfamily A Member 4 (CYP3A4) small molecule antagonists: luciferase reporter qHTS assay (AID 1671201); note: nearly all actives have a fitted effect of over 50% in size; note: potency is the fitted concentration of half-maximal effect; for activity change, negative = inhibition: series mostly up to about 120 µM
Chain of Cytochrome P450 3A4 (Homo sapiens) (P08684 whole entry, looked up): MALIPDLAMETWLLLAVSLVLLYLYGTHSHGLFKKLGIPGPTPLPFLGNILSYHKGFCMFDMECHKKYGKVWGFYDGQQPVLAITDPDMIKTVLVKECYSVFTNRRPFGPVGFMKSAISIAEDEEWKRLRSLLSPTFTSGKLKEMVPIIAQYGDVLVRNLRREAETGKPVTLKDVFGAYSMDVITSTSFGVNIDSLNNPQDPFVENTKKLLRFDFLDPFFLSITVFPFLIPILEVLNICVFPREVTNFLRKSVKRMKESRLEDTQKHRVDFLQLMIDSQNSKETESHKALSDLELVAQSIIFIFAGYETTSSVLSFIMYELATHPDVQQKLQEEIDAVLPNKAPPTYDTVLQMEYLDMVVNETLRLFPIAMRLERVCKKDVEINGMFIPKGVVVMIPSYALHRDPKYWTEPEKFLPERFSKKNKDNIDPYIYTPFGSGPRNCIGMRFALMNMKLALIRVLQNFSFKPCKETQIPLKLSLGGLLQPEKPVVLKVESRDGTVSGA
Outline: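 Relative luminescence units after 20 min with luciferin detection reagent served as read-out. Beforehand, CYP3A4 turned over a proluciferin substrate for 1 h at room temperature with NADPH regeneration, following 10 min compound preincubation.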
% is set by controls: 0 for no effect and ±100 for the full control effect.

CN1[C@@H]2CC[C@@H]1CC(OC(=O)C(CO)c1ccccc1)C2 (stereo not given in full)
inactive: Potency [1] | Potency [2] | Potency [3]

C[C@@]12C(=O)OC(=O)[C@]1(C)C1CCC2O1
inactive: max activation [5] -13% | Potency [6] | Potency [8] | Potency [9] | Potency [10] | Potency [11] | Potency [12] | Potency [13]
active: Potency [1] 10.6 µM | Potency [2] 23.7 µM | Potency [3] 2.98 µM | Potency [4] 1.06 µM | Potency [7] 0.794 µM

O=C1C=CC(=O)N1c1ccccc1
active: Potency [1] 9.69 µM | Potency [3] 61.1 µM | Potency [8] 39.9 µM | Potency [9] 20 µM | Potency [10] 28.3 µM | Potency [11] 20 µM | Potency [12] 49 µM
inactive: Potency [2] | Potency [4]

CCCCCCCCCCCCCCCCCO
inactive: activity change, negative = cytotoxicity [1] 11.2% [at 19 µM] | caspase-3/7 activation [2] 1.08% [at 19 µM] | activity change, negative = cytotoxicity [3] 9.49% [at 19 µM] | activation [4] 4.62% [at 19 µM] | activity change, negative = inhibition [8] -4.81% [at 23.6 µM] | activity change, negative = inhibition [9] -5.64% [at 23.6 µM] | activity change, negative = inhibition [10] -2.94% [at 23.6 µM] | activity change, negative = inhibition [11] 6.84% [at 23.6 µM] | activity change, negative = inhibition [12] 5.95% [at 15.8 µM] | activity change, negative = inhibition [13] 7.87% [at 23.6 µM]

CCc1cccc(C)c1
inactive: Potency [1] | Potency [2] | Potency [3] | Potency [4] | Potency [8] | Potency [9] | Potency [10] | Potency [11] | Potency [12] | Potency [13]

CC(=O)Oc1ccc(C2(c3ccc(OC(C)=O)cc3)C(=O)Nc3ccccc32)cc1
active: Potency [9] 11 µM | Potency [10] 5.49 µM
inactive: Potency [1] | Potency [2] | Potency [3] | Potency [4] | max activation [5] -4.61% and -2.34% | Potency [6] | Potency [7] | Potency [8] | Potency [11] | Potency [12] | Potency [13]

CCC(C)c1ccccc1 (stereo not given)
inactive: Potency [1] | Potency [2] | Potency [3] | Potency [4] | Potency [8] | Potency [9] | Potency [10] | Potency [11] | Potency [12]

CCOC(=O)N1CCC(=C2c3ccc(Cl)cc3CCc3cccnc32)CC1
inactive: Potency [2]
active: Potency [1] 43.3 µM and 26.6 µM | Potency [3] 54.5 µM

O=S(O)O
inactive: activity change, negative = cytotoxicity [1] 9.18% [at 19 µM] | caspase-3/7 activation [2] 0.497% [at 19 µM] | activity change, negative = cytotoxicity [3] -4.78% [at 19 µM] | activation [4] 8.59% [at 19 µM] | activity change, negative = inhibition [8] -20.2% [at 23.6 µM] | activity change, negative = inhibition [9] 0.673% [at 23.6 µM] | activity change, negative = inhibition [10] -8.41% [at 23.6 µM] | activity change, negative = inhibition [11] -6.76% [at 23.6 µM] | activity change, negative = inhibition [12] 4.11% [at 15.8 µM]

CN(Cc1cc(Br)cc(Br)c1N)C1CCCCC1
inactive: Potency [1] | Potency [2] | Potency [3] | max activation [5] -3.03% | Potency [13]
active: Potency [4] 13.3 µM | Potency [6] 14.1 µM | Potency [7] 8.91 µM | Potency [8] 0.0078 µM | Potency [9] 4.36 µM | Potency [11] 32.3 µM | Potency [12] 10.7 µM

O=C1c2c(O)ccc(O)c2C(=O)c2c(NCCNCCO)ccc(NCCNCCO)c21
active: Potency [1] 10.6 µM | Potency [3] 11.9 µM
inactive: Potency [2]

C=CC(C)(CCC=C(C)C)OC(=O)/C=C/c1ccccc1 (stereo not given)
inactive: Potency [1] | Potency [2] | Potency [3] | Potency [8] | Potency [12]
active: Potency [4] 61.1 µM | Potency [9] 6.33 µM | Potency [10] 6.33 µM | Potency [11] 31.7 µM

Nc1ncnc2c1ncn2[C@@H]1O[C@H](COP(=O)(O)O)[C@@H](O)[C@H]1O
inactive: Potency [1] | Potency [2] | Potency [3] | Potency [4] | max activation [5] -2.61% | Potency [6] | Potency [7] | Potency [8] | Potency [9] | Potency [10] | Potency [12] | Potency [13]

CCCCCCCC/C=C\CCCCCCCC(=O)NCc1ccc(O)c(OC)c1
inactive: Potency [1] | Potency [2] | Potency [3] | Potency [4] | max activation [5] -4.67% | Potency [6] | Potency [7] | Potency [12]
active: Potency [9] 15.5 µM | Potency [11] 15.5 µM

Brc1ccccn1
inactive: Potency [1] | Potency [2] | Potency [3] | Potency [4] | Potency [8] | Potency [9] | Potency [10] | Potency [11] | Potency [12] | Potency [13]

Cc1ccc2ccc3cccc4ccc1c2c34
active: Potency [8] 63.2 µM | Potency [9] 28.2 µM | Potency [10] 63.2 µM | Potency [11] 0.563 µM | Potency [13] 20 µM
inactive: Potency [1] | Potency [2] | Potency [3] | Potency [4] | Potency [12]

CCC(=O)CC(C)CC (stereo not given)
inactive: activity change, negative = cytotoxicity [1] 4.19% [at 0.349 µM] | caspase-3/7 activation [2] 0.142% [at 0.349 µM] | activity change, negative = cytotoxicity [3] 6.32% [at 0.349 µM] | activation [4] 2.33% [at 0.349 µM] | activity change, negative = inhibition [8] -13% [at 0.435 µM] | activity change, negative = inhibition [9] -5.38% [at 0.435 µM] | activity change, negative = inhibition [10] -10.1% [at 0.435 µM] | activity change, negative = inhibition [11] -14.4% [at 0.435 µM] | activity change, negative = inhibition [12] 2.31% [at 0.29 µM] | activity change, negative = inhibition [13] -0.0732% [at 0.435 µM]

CC(=O)O[C@@H]1C[C@@H]2CC[C@@]1(C)C2(C)C
inactive: Potency [1] | Potency [2] | Potency [3] | Potency [4] | Potency [8] | Potency [9] | Potency [10] | Potency [12] | Potency [13]
active: Potency [11] 39.9 µM

O=S(=O)(O)CCCN1CCOCC1
inactive: Potency [1] | Potency [2] | Potency [3] | Potency [4] | Potency [8] | Potency [9] | Potency [10] | Potency [11] | Potency [12] | Potency [13]

CCOCOCC
inactive: Potency [1] | Potency [2] | Potency [3] | Potency [4] | Potency [8] | Potency [9] | Potency [10] | Potency [11] | Potency [12] | Potency [13]

c1ccc2c(c1)CCC2
inactive: Potency [1] | Potency [2] | Potency [3] | Potency [4] | Potency [8] | Potency [9] | Potency [10] | Potency [11] | Potency [12] | Potency [13]
